Experimental data reported in PubChem BioAssay AID463173 (ICCB-Longwood Screening Facility, Harvard Medical School, 2010).
The campaign covered roughly 52,000 compounds. About 4,300 (8.3%) were called active. Cut-off read from the data, not from the text of the source: active = survival mostly below about 52% (no sharp cut-off); inactive = mostly above about 56%. The sample as a whole holds a higher share of actives than the screen did.

The molecules below were run on DeltatarO mutant (assay: S. aureus survival, RN4220 and DeltatarO strains – OD600, teichoic acid synthesis inhibitors, primary screen (AID 463173)). Settings: S. aureus RN4220 wild type/DeltatarO growth, OD600, 18 h, active compounds read low, screened at 18.75 µg/mL (by protocol).

| Compound | survival |
| --- | --- |
| CCCCNC(=O)c1nn(-c2ccc(CC)cc2)nc1CO | 41% (active) |
| Cc1cccc(NC(=O)c2cccc(N3CCCS3(=O)=O)c2)c1 | 78% (inactive) |
| CCOC(=O)c1cccc(NC(=O)COc2ccc3c(C)cc(=O)oc3c2)c1 | 70% (inactive) |
| Cc1ccccc1NC(=O)C(C)Sc1nnc(-c2ccccc2C)o1 (centres undefined) | 74% (inactive) |
| CN(c1ccc(F)cc1)S(=O)(=O)N1CCCC(C(=O)NCc2cccc(Br)c2)C1 (centres undefined) | 72% (inactive) |
| CCc1ccc(-n2nc(C)c3c(C(=O)Nc4cccc(C(F)(F)F)c4)cc(C)nc32)cc1 | 20% (active) |
| Cn1c(SCc2ccc(F)cc2)nc2ccc(C(=O)NCc3ccc(Cl)cc3)cc21 | 50% (inactive) |
| Cc1nn2c(=O)cc(COC(=O)COc3ccccc3C)nc2s1 | 101% (inactive) |
| Cc1ccc(-c2nc(C)c(CCNC(=O)c3ccccc3Br)s2)cc1 | 72% (inactive) |
| COc1cc(C(=O)Nc2sc(C(=O)N3CCOCC3)c(C)c2C#N)cc(OC)c1OC | 84% (inactive) |
| CC(C)(C)OC(=O)N1CCC(c2c(C(=O)NCc3cccs3)cnn2-c2cccc(F)c2)CC1 | -5% (active) |
| COC(=O)/C(C#N)=C/c1ccc(-c2ccccc2)o1 | 75% (inactive) |
| Cc1cccc(-n2ncc3c(N4CCN(CCO)CC4)ncnc32)c1 | 83% (inactive) |
| Cc1ccc(C)c(NC(=O)c2ccc(=O)n(Cc3ccc(F)cc3)c2)c1 | 94% (inactive) |
| Cc1cc(C)c2c(CC(=O)Nc3ccc(S(=O)(=O)N4CCCCC4)cc3)coc2c1 | 76% (inactive) |
| CCOC(=O)c1c(NC(=O)c2cc(=O)c3cc(C)cc(C)c3o2)sc(C)c1C | 48% (active) |
| CCOC(=O)c1cnc2ccccc2c1NCC(C)O (centres undefined) | 89% (inactive) |
| CCC1CCCCN1S(=O)(=O)c1cc2c(cc1C)NC(=O)CO2 (centres undefined) | 105% (inactive) |
| COc1ccc(-c2ccc3c(N)c(C(=O)NCc4ccc(C)cc4)sc3n2)cc1 | 69% (inactive) |
| COc1cc(C2c3c(oc4ccc(C)cc4c3=O)C(=O)N2Cc2ccccc2)ccc1O (centres undefined) | 113% (inactive) |
| CC1CCCN(Cc2c(O)ccc3c(=O)c(Oc4ccc(C(C)(C)C)cc4)c(C(F)(F)F)oc23)C1 (centres undefined) | 17% (active) |
| O=C(Nc1ccc(C(=O)N2CCN(c3ccccc3)CC2)cc1)c1nsc2ccccc12 | -1% (active) |
| CCOC(=O)N1CCc2c(sc3c2c(=O)n(-c2ccc(CC)cc2)c(=O)n3CC(=O)c2ccc(F)cc2)C1 | 80% (inactive) |

| Compound | survival |
| --- | --- |
| Cc1cccc(-c2nc3nc(C)cc(NCc4ccccc4Cl)n3n2)c1 | 74% (inactive) |
| CCSc1ncc(Cl)c(C(=O)Nc2nc3ccc(Cl)cc3s2)n1 | 100% (inactive) |
| O=C(c1cnc2c(c1)COc1ccc(Cl)cc1-2)c1ccccc1O | 105% (inactive) |
| Cc1ccc(C)c(NC(=O)C(c2ccccc2)N2Cc3ccccc3C2=O)c1 (centres undefined) | 117% (inactive) |
| COc1ccc(OC)c(NC(=O)Nc2cccc(OCc3cc(=O)n4cc(C)ccc4n3)c2)c1 | 101% (inactive) |
| COc1ccc(C2CC(=O)c3cc(-c4nc(-c5ccc(Cl)cc5)cs4)c(=O)[nH]c3C2)cc1 (centres undefined) | 167% (inactive) |
| Cc1cccn2c(=O)cc(CSc3nnc(NC(=O)COc4ccccc4)s3)nc12 | 84% (inactive) |
| CCn1c(C(=O)NCc2ccccc2Br)cc2oc3ccccc3c21 | 48% (inactive) |
| Cc1cccc(Nc2c(-c3ccsc3)nc3nc(C)cc(C)n23)c1 | 130% (inactive) |
| Cc1ccc(Nc2c(-c3ccccc3O)nc3cc(C)ccn23)cc1 | 78% (inactive) |
| O=C(NCCCN1CCN(c2ccccc2F)CC1)c1nnc(Cc2ccc(Cl)cc2Cl)o1 | 80% (inactive) |
| Cn1nc(C(=O)Nc2ccc(F)c(Cl)c2)c2c1-c1ccccc1S(=O)(=O)C2 | 90% (inactive) |
| O=C(COc1ccccc1)OCc1cc(=O)n2nc(-c3cccs3)sc2n1 | 88% (inactive) |
| CCOc1ccc(-c2ccc(NS(=O)(=O)c3cc(C)ccc3OC)cc2)nn1 | 86% (inactive) |
| Cc1ccc(N2CC(c3nnc(Cc4ccc(Cl)cc4)o3)CC2=O)cc1 (centres undefined) | 48% (inactive) |
| CCOc1ccc(-c2cn3c(n2)sc2cc(C(=O)NCCCN4CCCCC4)ccc23)cc1 | -1% (active) |
| Cc1cc(S(=O)(=O)N(C)Cc2ccccc2)ccc1-n1cnnn1 | 81% (inactive) |
| Cc1ccc(-c2c(CN3CCN(c4cccc(C)c4C)CC3)csc2C)cc1 | 21% (active) |
| Cc1ccc(C(C(=O)NC2CCCCC2)N(C(=O)C2COc3ccccc3O2)c2ccc3c(c2)OCO3)o1 (centres undefined) | 77% (inactive) |
| Cc1cc2c(n1-c1ccc(C(=O)NCc3cccc(Br)c3)cc1)CCC(C)C2 (centres undefined) | 125% (inactive) |
| Cc1ccccc1NCc1nc2ccccc2n1CCOc1ccccc1 | 0% (active) |
| CCc1ccccc1NS(=O)(=O)c1ccc2[nH]cc(C(=O)N(CC(C)C)CC(C)C)c(=O)c2c1 | 84% (inactive) |
| COc1ccc(CNS(=O)(=O)c2cc(Br)cc3c2N(C(C)=O)C(C)C3)cc1 (centres undefined) | 131% (inactive) |

| Compound | survival |
| --- | --- |
| COc1cc(NC(=O)CN(C)S(=O)(=O)c2ccc3c(c2)CCCC(=O)N3)cc(OC)c1OC | 70% (inactive) |
| CC(C)CNC(=O)C1CCN(S(=O)(=O)c2ccc(-n3cnnn3)cc2)CC1 | 86% (inactive) |
| Cc1cccc(N2CCN(C(c3nnnn3C3CCCC3)C(C)C)CC2)c1C (centres undefined) | 79% (inactive) |
| COc1ccc(-c2nc(C)c(CCNC(=O)C(=O)Nc3c(C)cccc3C)s2)cc1OC | 85% (inactive) |
| CC(C)CN1C(=O)c2ccc(Br)cc2C1=O | 67% (inactive) |
| CCOc1ccc(NC(=O)Cn2c(=O)n(-c3ccccc3)c(=O)c3ccc(C(=O)NCc4ccc5c(c4)OCO5)cc32)cc1 | 107% (inactive) |
| COc1cc(OC)c(NC(=O)C(C)n2c(=O)cc(-c3ccccc3)c3c(C)nn(C)c32)cc1Cl (centres undefined) | 83% (inactive) |
| CCOC(=O)c1ccc2c(c1)N(C(CC)C(=O)Nc1ccccc1OC)C(=O)c1ccccc1S2 (centres undefined) | 101% (inactive) |
| Cc1cc(C)cc(NC(=O)Cc2noc3ccccc23)c1 | 54% (active) |
| COc1cccc(CN(Cc2ccco2)C(c2ccc(OC)c(OC)c2)c2nnnn2Cc2ccccc2)c1 (centres undefined) | 67% (inactive) |
| COc1ccc(CNC(=O)CCc2c(C)nn(-c3ccc(N4CCCCC4)nn3)c2C)c(OC)c1 | 52% (active) |
| Cc1ccc(-c2nc(C)c(CCNS(=O)(=O)c3ccccc3F)s2)cc1 | 76% (inactive) |
| O=C(CSCn1nnc2c(=O)[nH]c(Cc3ccc(F)cc3)nc21)Nc1ccccc1 | 52% (inactive) |
| Cn1c(SCc2ccccc2F)nc2c([nH]c3ccccc32)c1=O | 97% (inactive) |
| COCCCN1C(=O)c2ccccc2CC1(C)C(=O)NC1CCCCC1 (centres undefined) | 97% (inactive) |
| CCOc1ccccc1NC(=O)N1CCN(S(=O)(=O)c2ccc3c(ccn3C)c2)CC1 | 76% (inactive) |
| Brc1cccc(Nc2nc3nonc3nc2NCc2ccco2)c1 | 6% (active) |
| CCc1ccc(NC(=O)Cn2c(=O)n(CCCCC(=O)NCCc3ccccc3)c(=O)c3ccccc32)cc1 | 84% (inactive) |
| CCCN1C(=O)C2(c3ccccc31)c1c(oc3ccccc3c1=O)C(=O)N2CCCOC(C)C (centres undefined) | 48% (inactive) |
| CCCn1c2ccccc2c2cnn(CC(=O)NCCc3ccc(C)cc3)c(=O)c21 | 128% (inactive) |
| Cc1cccc(-c2nc3cc(NC(=O)COc4ccccc4F)ccc3o2)c1 | 103% (inactive) |
| CCOc1ccc(NC(=O)c2ccc(F)c(S(=O)(=O)N(Cc3ccc(C(=O)OC)cc3)Cc3ccc(OC)c(OC)c3)c2)cc1 | 47% (active) |
| CCOc1ccc(NC(=O)c2oc3ccccc3c2NC(=O)c2cc(C)cc(C)c2)cc1 | 82% (inactive) |

| Compound | survival |
| --- | --- |
| CCOC(=O)c1sc(N2C(=O)c3oc4cc(C)c(C)cc4c(=O)c3C2c2cccc(O)c2)nc1C (centres undefined) | 78% (inactive) |
| COc1ccc(NC(=O)Cn2c(SCc3cc(C)ccc3C)nc3ccncc32)c(OC)c1OC | 61% (inactive) |
| COC(=O)C1=C(C)NC2=C(C(=O)c3ccccc32)C1c1ccc(O)c(OC)c1 (centres undefined) | 85% (inactive) |
| Cc1nnc2c(N3CCN(c4ccccc4F)CC3)nc3ccc(C(=O)c4ccccc4)cc3n12 | 93% (inactive) |
| CCOC(=O)c1cccc2c1N[C@@H](c1ccc(F)cc1)[C@H]1CC=C[C@@H]21 | 4% (active) |
| Cc1cc(Cl)ccc1NC(=O)CN1C(=O)C(=O)c2ccccc21 | 71% (inactive) |
| Cc1ccc(C)c(N2CCN(c3nc4ccccc4n4c(C)nnc34)CC2)c1 | 77% (inactive) |
| COc1cccc(N2CCN(c3nc4ccc(C(=O)c5ccccc5)cc4n4c(C)nnc34)CC2)c1 | 102% (inactive) |
| O=C(Cn1c(=O)n(-c2ccccc2)c(=O)c2ccc(C(=O)NCc3ccc4c(c3)OCO4)cc21)Nc1ccc(Br)cc1 | 79% (inactive) |
| CNCCCc1cc(C)ccc1O | 59% (inactive) |
| CCc1ccc2oc(-c3ccc(C)c(NC(=O)c4ccc(C#N)cc4F)c3)nc2c1 | 74% (inactive) |
| COc1ccc(OCCSc2nc3ccccc3n2CC(=O)N2CCOCC2)cc1 | 51% (inactive) |
| COC(=O)c1c(N)n(-c2ccc(OC)c(Cl)c2)c2nc3ccccc3nc12 | 93% (inactive) |
| Cc1ccc(N2CCN(C(=O)c3cnn(-c4ccc(F)cc4F)c3C3CCN(C(=O)OC(C)(C)C)CC3)CC2)c(C)c1 | 91% (inactive) |
| CCOC(=O)c1c(NC(=O)c2cc(-c3cccc(OC)c3)on2)sc2c1CCCC2 | 46% (active) |
| O=C(NC1CCN(Cc2nnnn2Cc2ccc3c(c2)OCO3)CC1)c1ccccc1F | 91% (inactive) |
| O=c1c2sc3ccccc3c2n(Cc2cccc(C(F)(F)F)c2)c(=O)n1-c1ccccc1 | 73% (inactive) |
| CN(C)CCNC(=O)C(=O)NCC(c1cccnc1)N1CCN(c2ccc(F)cc2)CC1 (centres undefined) | 69% (inactive) |
| O=C(Cn1nc(-c2ccccc2)c2c(c1=O)CCCC2)Nc1ccc(F)c(Cl)c1 | 23% (active) |
| CSc1ncc(Cl)c(C(=O)N(Cc2ccc(N(C)C)cc2)Cc2ccco2)n1 | 80% (inactive) |
